According to PubChem BioAssay AID1159580 (chemical genetic matrix, 2015):
“And” between values parts separate entries of the source, which are not always exact repeats. Equal entries are not always repeated. Screen size: about 5,500 compounds; about 2,000 (36%) were called active. Inconclusive results (about 18%) are left out. Rule as the data show it: active = normalized growth mostly below about 0.91 (no sharp cut-off); inconclusive = no clear call, values can overlap the other calls; inactive = mostly above about 0.92. Some of the results follow.

Assay: chemical genetic growth profiling, strain panel (AID 1159580);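 also: tested at 20 µM; growth read once vehicle control cultures reached saturation at 30 °C; 1 = growth at the plate median or of vehicle wells; lower values mean less growth of the strain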
Details: S. cerevisiae deletion strains, growth OD

Measured: normalized growth

CC1(C)C2CC[C@]3(C)C(C(=O)C=C4[C@H]5C[C@@](C)(C(=O)O)CC[C@]5(C)CC[C@]43C)[C@@]2(C)CC[C@@H]1O (stereo partly specified)
inactive: locus YAL013W, strain DEP1, hits give low values 1.04 | locus YAL021C, strain ccr4, hits give low values 1.02 | locus YAL030W, strain snc1, hits give low values 1 | locus YBL061C, strain skt5, hits give low values 0.972 | locus YBR021W, strain FUR4, hits give low values 1 | locus YBR023C, strain chs3, hits give low values 0.941 | locus YBR171W, strain sec66, hits give low values 1.02 | locus YBR229C, strain ROT2, hits give low values 1.04 | locus YBR231C, strain swc5, hits give low values 0.98 | locus YBR279W, strain paf1, hits give low values 0.948 | locus YCL011C, strain gbp2, hits give low values 0.923 | locus YCL016C, strain dcc1, hits give low values 0.944 | locus YCL029C, strain bik1, hits give low values 0.962 | locus YCL061C, strain MRC1, hits give low values 0.96 | locus YCL069W, strain vba3, hits give low values 0.955 | locus YCR088W, strain abp1, hits give low values 1.01 | locus YDL005C, strain med2, hits give low values 1 | locus YDL035C, strain GPR1, hits give low values 0.969 | locus YDL040C, strain nat1, hits give low values 0.995 | locus YDL074C, strain BRE1, hits give low values 1.02 | locus YDL101C, strain DUN1, hits give low values 1.02 | locus YDL134C, strain PPH21, hits give low values 1.03 | locus YDL185W, strain tfp1, hits give low values 1.01 | locus YDL192W, strain arf1, hits give low values 1.01 | locus YDR001C, strain nth1, hits give low values 1.02 | locus YDR069C, strain doa4, hits give low values 0.985 | locus YDR101C, strain arx1, hits give low values 0.988 | locus YDR150W, strain NUM1, hits give low values 1.06 | locus YDR159W, strain sac3, hits give low values 0.977 | locus YDR162C, strain NBP2, hits give low values 1.02 | locus YDR195W, strain ref2 1.1 | locus YDR297W, strain sur2, hits give low values 0.963 | locus YDR318W, strain mcm21, hits give low values 0.994 | locus YDR334W, strain swr1, hits give low values 1.04 | locus YDR335W, strain msn5, hits give low values 0.941 | locus YDR388W, hits give low values 1.01 | locus YDR502C, strain sam2, hits give low values 1 | locus YEL003W, strain gim4, hits give low values 0.97 | locus YEL037C, strain rad23, hits give low values 1.01 | locus YEL061C, strain CIN8 (second series), hits give low values 0.983 | locus YEL061C, strain CIN8, hits give low values 1.04 | locus YER015W, strain faa2, hits give low values 0.933 | locus YER016W, strain bim1, hits give low values 1.02 | locus YER110C, hits give low values 1.01 | locus YER111C, strain swi4, hits give low values 1.01 | locus YER155C, strain BEM2 (second series), hits give low values 0.874 | locus YER155C, strain BEM2, hits give low values 1.05 | locus YER167W, strain BCK2, hits give low values 1.04 | locus YFR010W, strain ubp6, hits give low values 0.99 | locus YGL078C, strain dbp3, hits give low values 0.94 | locus YGL086W, strain mad1, hits give low values 1.01 | locus YGL167C, strain pmr1, hits give low values 1.02 | locus YGL173C, strain kem1, hits give low values 0.999 | locus YGL227W, strain vid30, hits give low values 1.02 | locus YGL248W, strain PDE1, hits give low values 1.03 | locus YGR078C, strain PAC10, hits give low values 1.01 | locus YGR135W, strain pre9, hits give low values 0.985 | locus YGR229C, strain SMI1, hits give low values 0.984 | locus YGR252W, strain gcn5, hits give low values 0.935 | locus YHR013C, strain ard1, hits give low values 0.965 | locus YHR027C, strain rpn1, hits give low values 0.997 | locus YHR030C, strain SLT2, hits give low values 1.05 and 1.01 | locus YHR079C, strain IRE1 (second series), hits give low values 1 | locus YHR079C, strain IRE1, hits give low values 1.02 | locus YHR094C, strain hxt1, hits give low values 1.02 | locus YHR129C, strain ARP1, hits give low values 1.06 | locus YHR200W, strain rpn10, hits give low values 0.999 | locus YIL066C, strain RNR3, hits give low values 1.03 | locus YIL073C, strain SPO22, hits give low values 0.994 | locus YIL125W, strain kgd1, hits give low values 1.03 | locus YIR030C, strain dcg1, hits give low values 1.01 | locus YJL092W, strain hpr5, hits give low values 1.01 | locus YJL095W, strain BCK1, hits give low values 1.04 and 1.01 | locus YJL115W, strain asf1, hits give low values 1.04 | locus YJL129C, strain trk1, hits give low values 0.921 | locus YJL134W, strain LCB3, hits give low values 1.03 | locus YJL154C, strain vps35, hits give low values 1.02 | locus YJL168C, strain set2, hits give low values 1.02 | locus YJL187C, strain SWE1 (second series), hits give low values 1 | locus YJR043C, strain POL32, hits give low values 0.969 | locus YJR066W, strain TOR1, hits give low values 0.96
active: locus YAL026C, strain drs2, hits give low values 0.881 | locus YBR009C, strain hhf1, hits give low values 0.861 | locus YDR137W, strain rgp1, hits give low values 0.743 | locus YDR392W, strain spt3, hits give low values 0.493 | locus YGL240W, strain doc1, hits give low values 0.879 | locus YGL253W, strain hxk2, hits give low values 0.754 | locus YHR142W, strain chs7, hits give low values 0.78 | locus YJL095W, strain BCK1 (second series), hits give low values 0.83 | locus YJL164C, strain tpk1, hits give low values 0.865 | locus YJL166W, strain qcr8, hits give low values 0.845
